# From the supplement of paper PMC13380429
# Counter-ions that a name gives are not always drawn. Unmarked numbers belong to inactive results.
# System: Vero E6 infected with SARS-CoV-2
# Assay: inhibition of SARS-CoV-2 cytopathic effect; higher = more antiviral protection, active = above 15
# Conditions: 48 h
SMILES,inhibition of SARS-CoV-2 cytopathic effect (1 nM) [%],inhibition of SARS-CoV-2 cytopathic effect (8.33 nM) [%],inhibition of SARS-CoV-2 cytopathic effect (100 nM) [%],inhibition of SARS-CoV-2 cytopathic effect (833.33 nM) [%],inhibition of SARS-CoV-2 cytopathic effect (10000 nM)
N[C@@H](CSCCCO)C(=O)O [fudosteine],0.08,1.3,0.76,1.15,-1.74%
Cc1cc(C(=O)Nc2cccc(C(=O)Nc3cccc(C(F)(F)F)c3)c2)on1,0.37,3.92,-2.18,-1.26,-3.26%
C[C@]12CC[C@@H]3c4ccc(O)cc4CC[C@H]3[C@@H]1CCC2=O [estrone],1.09,1.93,-0.92,0.5,2.53%
CN(C)NC(=O)CCC(=O)O [daminozide],-0.2,2.15,0.35,0.11,1.18%
c1ccc([C@@H]2C[C@H]2NC2CCNCC2)cc1,-2.71,1.14,0.53,1.44,-2.6%
CN(C)CCc1ccc(O)cc1 [hordenine],0.04,-0.27,0.47,-2.27,-0.68%
NC(=O)CCCCn1ccc(/N=C(\N)NCC(F)(F)F)n1,0.43,2.16,-1.98,0.05,-0.82%
Cc1c(Cl)cccc1Nc1ccccc1C(=O)O [tolfenamic-acid],-1.57,-0.57,1.25,0.34,-0.7%
O=C(O)c1ccc(CN2CCC(CN[C@@H]3C[C@H]3c3ccccc3)CC2)cc1,0.72,1.52,1.24,3.6,2.94%
Nc1ncnc2[nH]nc(Nc3ccc(F)cc3)c12,-2.32,-2.2,-2.66,-0.59,-5.26%
O=C(O)[C@@H]1C[C@@H](O)CN1 [L-hydroxyproline],-3.79,-1.12,-0.27,-1.36,-3.93%
CC(C)(C)c1[nH]cnc1/C=c1\[nH]c(=O)/c(=C/c2ccccc2)[nH]c1=O [plinabulin],0.88,3.39,-1.75,0.24,2.48%
C[C@@H]1CCO[C@H]2Cn3cc(C(=O)NCc4ccc(F)cc4F)c(=O)c(O)c3C(=O)N12 [dolutegravir],-0.6,1.42,4,1.93,4.1%
CC1(C)C[C@@H]1C(=O)N/C(=C\CCCCSC[C@H](N)C(=O)O)C(=O)O [Cilastatin Sodium],1.3,3.44,-0.05,-0.19,-0.52%
Nc1c(S(=O)(=O)O)cc(Nc2cccc3ccccc23)c2c1C(=O)c1ccccc1C2=O,-0.33,-0.72,-2.22,-1.16,-4.63%
CCN[C@H]1C[C@H](C)S(=O)(=O)c2sc(S(N)(=O)=O)cc21 [dorzolamide],-0.7,-3.23,-4.56,-1.92,-1.06%
Clc1cccc(-n2nnnc2NCc2ccccc2Oc2ccccn2)c1Cl,1.27,-1.76,-3.85,0.18,1.67%
Cc1cccc(C)c1NC(=O)c1ccc(N)cc1 [ameltolide],0.76,1.03,0.37,-0.04,-2.67%
NCCCCCNCC12CC3CC(CC(C3)C1)C2,2.39,1.74,0.57,2.97,-1.44%
NC(=O)OCC(O)COc1ccc(Cl)cc1 (stereo not given) [chlorphensin-carbamate],2.19,-1.72,1.24,2.98,4.44%
Cc1cc(C)c2nc(-c3ccccn3)cc(C(=O)Nc3ccc(S(=O)(=O)Nc4onc(C)c4C)cc3)c2c1,-1.1,1.15,-0.62,-9.3,-3.05%

SMILES,inhibition of SARS-CoV-2 cytopathic effect (1 nM) [%],inhibition of SARS-CoV-2 cytopathic effect (8.33 nM) [%],inhibition of SARS-CoV-2 cytopathic effect (100 nM) [%],inhibition of SARS-CoV-2 cytopathic effect (833.33 nM) [%],inhibition of SARS-CoV-2 cytopathic effect (10000 nM)
CNC(=O)N(C)N=O [nitrosodimethylurea],-0.7,-0.84,-4.76,1.42,-2.36%
Nc1nccc2c1ncn2C1C=C(CO)C(O)C1O (stereo not given) [3-deazaneplanocin-A],0.46,1.89,3.16,5.38,-3.44%
COc1ccc(-c2oc3c(CC=C(C)C)c(O[C@@H]4O[C@H](CO)[C@@H](O)[C@H](O)[C@H]4O)cc(O)c3c(=O)c2O[C@@H]2O[C@@H](C)[C@H](O)[C@@H](O)[C@H]2O)cc1 [icariin],4.38,3.84,1.25,-0.92,-4.04%
Cc1coc2c1C(=O)C(=O)c1c-2ccc2c(C)cccc12 [tanshinone-I],1.07,-0.7,0.25,-2.81,-1.34%
c1ccc2nc(C3=NCCN3)ccc2c1,-1,0.61,2.25,3.75,2.01%
CN1CCCN(C(c2ccccc2)c2ccc(Cl)cc2)CC1 (stereo not given) [homochlorcyclizine],2.1,1.84,1.43,-2.39,-1.32%
O=C(CO)[C@@H](O)[C@@H](O)[C@H](O)CO [tagatose],-1.77,-0.71,-0.15,-0.41,0.74%
OCCN1CCN(CC/C=C2/c3ccccc3Sc3ccc(C(F)(F)F)cc32)CC1 [flupentixol],-4.51,0.12,-2.01,-0.29,0.08%
COc1ccc2c(c1)[C@]13CCCC[C@@H]1[C@H](C2)N(C)CC3 [dextromethorphan],0.17,-0.37,0.6,0.81,-0.1%
CC[C@@H](c1cccc(O)c1)[C@@H](C)CN(C)C [Tapentadol (hydrochloride)],2,1.05,1.07,3.03,-0.29%
OCCN1CCN(CC/C=C2/c3ccccc3Sc3ccc(Cl)cc32)CC1 [zuclopenthixol],-1.15,-3.42,-1.94,-3.61,8.42%
O=C(Nc1cnc(Cl)nc1)c1ccc(F)c(F)c1,1.95,1.13,2.59,-0.85,0.14%
CS(=O)(=O)c1ccc(-c2cn3ccccc3n2)cc1 [zolimidine],-3.68,0.55,3.07,-5.22,-2.8%
CCCCCCCCCCCCCCCC=O [1-hexadecanal],0.5,2.85,-0.54,-0.08,1.56%
COc1ccccc1OCC(O)CN1CCN(CC(=O)Nc2c(C)cccc2C)CC1 (stereo not given) [ranolazine],0.1,-0.38,-2.33,0.17,-0.73%
COc1ccc(Cl)cc1[C@]1(F)C(=O)Nc2cc(C(F)(F)F)ccc21 [flindokalner],2.54,0,-1.3,1.03,-0.62%
Cc1cnc(CNC(=O)c2c(=O)c3ccc(N4CCCN(C)CC4)nc3n3c2sc2ccccc23)cn1,0.83,-2.59,-1.2,4.48,0.59%
Cc1cc(CN)cc(C)c1NC(=O)c1ccc(-c2cc(Cl)ccc2Cl)o1,-1.09,1.98,3.29,-1.5,66.2% (active)
CNC(=O)[C@H]1O[C@@H](n2cnc3c(NCc4cccc(I)c4)ncnc32)[C@H](O)[C@@H]1O,0.17,0.13,-0.04,0.25,-2.76%
O=C(NCc1ccc(F)cc1)N1CCN2C(=O)OC(c3ccccc3)(c3ccccc3)[C@@H]2C1 (racemic),1.17,1.29,3.05,3.22,-6.01%
CN(C)CCn1cc(S(=O)(=O)c2cccc(F)c2)c2cccnc21,5.3,5.65,1.09,-1.84,-1.97%
